Screening data (PubChem BioAssay)
In the library only some 0.74% were active in any assay of this set; here they are far more common.
Tb PGK inh: blocks T. brucei phosphoglycerate kinase | P07378 | PGK/GAPDH coupled, Kinase-Glo luminescence, 60 min | Potency, µM (top dose mostly 57.5 µM), inactives show at the top dose activity change, negative = inhibition, most hits filed as inhibitors | 380,000 tested, 0.043% active | AID 602233; also: nearly all actives have a fitted effect of over 60% in size
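Luminescent ATP detection (Kinase-Glo Plus) follows a 60-minute room-temperature incubation, with wells lacking PGK as controls. Buffer: 100 mM TEA (pH 7.6), 5 mM MgCl2, 0.01% Tween-20. Coupling enzyme GAPDH (100 nM final) supplies unstable 1,3-BPG in-well.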
BLM helicase inh: blocks DNA unwinding by human BLM helicase; Potency, µM (highest dose often 56.1 µM), inactives show top-dose activity change, negative = inhibition, most hits filed as inhibitors; recombinant BLM DNA unwinding, fluorescence dequenching; P54132; 350,000 tested, 0.2% active;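 also: plate controls were vehicle for no effect and no enzyme for full effect; nearly all actives have a fitted effect of over 35% in size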
RECQ1 helicase: blocks DNA unwinding by human RECQ1; P46063; RECQ1 DNA unwinding, red fluorescence kinetic read; Potency, µM (highest dose often 57.3 µM), for inactives: at the highest dose activity, negative = inhibition, most hits filed as inhibitors; 240,000 tested, 0.54% active; AID 2549;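 also: plate controls were vehicle for no effect and no enzyme for full effect; nearly all actives have a fitted effect of over 30% in size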
Target sequence (P46063 whole entry, looked up): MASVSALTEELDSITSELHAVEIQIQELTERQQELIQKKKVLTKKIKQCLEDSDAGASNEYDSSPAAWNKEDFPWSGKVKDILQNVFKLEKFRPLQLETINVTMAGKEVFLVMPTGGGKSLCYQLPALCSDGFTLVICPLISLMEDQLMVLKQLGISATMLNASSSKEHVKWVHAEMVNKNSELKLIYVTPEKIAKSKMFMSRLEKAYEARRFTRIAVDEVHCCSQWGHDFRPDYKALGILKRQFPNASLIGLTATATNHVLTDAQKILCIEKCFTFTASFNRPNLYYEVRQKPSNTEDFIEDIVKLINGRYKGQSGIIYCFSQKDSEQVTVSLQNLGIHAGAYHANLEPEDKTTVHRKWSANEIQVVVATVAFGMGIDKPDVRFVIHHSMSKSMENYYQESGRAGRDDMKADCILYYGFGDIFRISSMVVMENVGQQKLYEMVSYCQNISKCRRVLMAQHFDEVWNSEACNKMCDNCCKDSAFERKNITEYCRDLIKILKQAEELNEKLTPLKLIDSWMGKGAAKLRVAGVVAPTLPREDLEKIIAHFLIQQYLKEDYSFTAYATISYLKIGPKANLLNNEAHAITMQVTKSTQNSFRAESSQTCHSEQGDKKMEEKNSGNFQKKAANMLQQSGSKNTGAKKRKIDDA
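50 nM RECQ1T1 preincubated 15 min with compound in Tris pH 8.0 buffer with MgCl2, DTT, Tween-20 and 2.5 ug/ml poly(dI-dC); started with 200 nM TAMRA/BHQ-2 forked duplex and 2 mM ATP. Unwinding read as fluorescence (525/598 nm), two reads 2 h apart.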
APE1 inh: inhibitors of human APE1 endonuclease; Potency, µM (series often up to 65.8 µM), inactives show top-dose activity change, negative = inhibition, most hits filed as inhibitors; recombinant APE1, TAMRA/BHQ-2 abasic DNA cleavage fluorescence; AID 2517; 350,000 tested, 0.35% active;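 also: plate controls were vehicle for no effect and reference inhibitor for full effect; nearly all actives have a fitted effect of over 55% in size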
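Kinetic fluorescence read (525 ex/598 em nm, three reads 60 s apart) of AP-site incision; signal = third minus first read. Enzyme 0.75 nM, dual-labelled THF duplex 50 nM, compound preincubation 15 min RT.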
FEN1 inhibitor: human FEN1 inhibition. AID 588795. Potency, µM (doses to about 114 µM), inactives show top-dose activity change, negative = inhibition, most hits filed as inhibitors. 390,000 tested, 0.35% active. Recombinant FEN1 flap cleavage, fluorescence, 15 min; also: nearly all actives have a fitted effect of over 65% in size
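Enzyme 10 nM, 15 min RT preincubation with compound; start with substrate 50 nM final; reads at 0 and 15 min; qHTS titration, four-parameter Hill fit.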
Numbers without * were called inactive; [ ] = dose if it differs, or a comment. Calls follow the shape of the dose curve; as a rule, active = well fitted curve in the direction sought with a large enough effect; inconclusive = small, poorly fitted or top-dose-only effect, or another doubt; inactive = no such curve, though single readings can be large; an effect the other way counts as inactive or inconclusive. Unless noted, % is scaled to controls: 0 for no effect and ±100 for the full control effect; potency is read from the fitted curve at half-maximal effect.

How did C=C1CCC[C@]2(C)C[C@H]3OC(=O)[C@H](CNCCc4ccccc4OC)C3CC12 (stereo not given in full) do in these assays?
BLM helicase inh: 1%; RECQ1 helicase: -10%; APE1 inh: 10%

What do the screens show for `C#CCOCCOCCOCCNc1nc(N2CCN(C(=O)[C@H](Cc3cc4ccccc4[nH]3)n3cc([C@@H](N)CC(C)C)nn3)CC2)nc(N2CCN(C(=O)[C@H](Cc3cc4ccccc4[nH]3)n3cc([C@@H](N)CC(C)C)nn3)CC2)n1`?
Tb PGK inh: -5%; BLM helicase inh: 22µM*; RECQ1 helicase: inconclusive; APE1 inh: 4%; FEN1 inhibitor: -16%

What do the screens show for `O=c1c(O[C@@H]2O[C@H](CO)[C@H](O)[C@H](O)[C@H]2O)c(-c2ccc(O)c(O)c2)oc2cc(O)cc(O)c12`?
BLM helicase inh: -1%; RECQ1 helicase: -10%; APE1 inh: inconclusive

What do the screens show for `COc1ccc(-[n+]2c(C)cc(/C=C3\Sc4ccccc4N3C)cc2C)cc1`?
Tb PGK inh: 7%; BLM helicase inh: 76%; RECQ1 helicase: -25%; APE1 inh: 1%; FEN1 inhibitor: 22µM*

Results for COc1ccc(C(=O)Nc2ccc(S(=O)(=O)N3CCCC3)cc2)cc1 ?
Tb PGK inh: -7%; BLM helicase inh: -4%; RECQ1 helicase: inactive; APE1 inh: -8%; FEN1 inhibitor: 3%

What do the screens show for `CCOC(=O)C1(CC2CCCCO2)CCN(C(=O)Nc2ccc3c(c2)OCO3)CC1` (stereo not given)?
Tb PGK inh: -7%; BLM helicase inh: -6%; RECQ1 helicase: inactive; APE1 inh: -2%; FEN1 inhibitor: 11%

What do the screens show for `CC(=O)Oc1ccc(N2C(=O)C3C(C2=O)C(C(=O)c2ccc(Cl)cc2)N2CCCC32)cc1` (stereo not given)?
Tb PGK inh: -1%; BLM helicase inh: 1%; RECQ1 helicase: -4%; APE1 inh: 7%; FEN1 inhibitor: -2%

Results for CC(C)C[C@@H](CN(C)N=O)N(C[C@H](Cc1ccccc1)N(CCc1ccccc1)N=O)N=O ?
Tb PGK inh: -10%; BLM helicase inh: -6%; RECQ1 helicase: 4µM*; APE1 inh: 0%; FEN1 inhibitor: 12%

What do the screens show for `CC(=O)N1CCc2cc(Br)cc(S(=O)(=O)N3CCC(C(=O)Nc4ccc(C(C)C)cc4)CC3)c21`?
Tb PGK inh: -12%; BLM helicase inh: -5%; FEN1 inhibitor: 89µM*

What do the screens show for `C[n+]1c(/C=C/c2ccnc3ccccc23)cc(/C=C/c2ccnc3ccccc23)c2ccccc21`?
FEN1 inhibitor: 10µM*

How did CCOC(=O)c1csc(-c2ccc(OC)c(OC)c2)n1 do in these assays?
Tb PGK inh: 8%; BLM helicase inh: 0%; RECQ1 helicase: 3%; APE1 inh: -1%; FEN1 inhibitor: 16%

What do the screens show for `CSC1=NSC2=NC(=O)/C(=C\c3coc4ccccc4c3=O)C(=N)N12`?
Tb PGK inh: -1%; BLM helicase inh: -12%; RECQ1 helicase: -3%; APE1 inh: -10%; FEN1 inhibitor: 79µM*

Results for Cc1cc(NS(=O)(=O)c2ccc(Nc3nc(-c4sc(N)nc4C)cs3)cc2)no1 ?
Tb PGK inh: -8%; BLM helicase inh: -13%; RECQ1 helicase: inconclusive; APE1 inh: -5%; FEN1 inhibitor: 56µM*

Results for CCCN(CC(=O)Nc1ccc(F)c(F)c1F)C(=O)c1cc(S(=O)(=O)N(C)C)ccc1N1CCCC1 ?
Tb PGK inh: -5%; FEN1 inhibitor: -2%

Results for C=CCOC(=O)c1cc(-c2ccc(/C=C3\C(=O)NC(=O)C(C#N)=C3C)o2)ccc1Cl ?
Tb PGK inh: inconclusive; BLM helicase inh: inconclusive; RECQ1 helicase: inconclusive; APE1 inh: inconclusive; FEN1 inhibitor: 79µM*

Results for CN(C)c1ccc(/C=C\C=C/c2ccnc3ccccc23)cc1 ?
FEN1 inhibitor: 50µM*

How did COc1cccc(C2CC(c3cccs3)=NN2C(=O)CSc2nc3c(cnn3-c3ccc(F)cc3)c(=O)[nH]2)c1OC (stereo not given) do in these assays?
Tb PGK inh: -3%; BLM helicase inh: inconclusive; RECQ1 helicase: -12%; APE1 inh: 4%; FEN1 inhibitor: 18µM*

Results for COc1ccc2nc3cc(Cl)ccc3c(Nc3cc(CN4CCCC4)c(O)c(CN4CCCC4)c3)c2n1 ?
BLM helicase inh: inconclusive; APE1 inh: 15µM*

How did O=C(CSc1nnc2ccccn12)NC(=O)c1ccccc1Cl do in these assays?
Tb PGK inh: -20%; APE1 inh: 13µM*; FEN1 inhibitor: 18%

Results for CC(=O)Nc1ccn(C2OC(C(COC(C)=O)NC(=O)C(COCc3ccccc3)NC(=O)OC(C)(C)C)C(OC(C)=O)C2OC(C)=O)c(=O)n1 (stereo not given) ?
BLM helicase inh: 7%; RECQ1 helicase: inactive; APE1 inh: 11%; FEN1 inhibitor: 4%

What do the screens show for `COc1ccc(OC)c(-n2cnc3cc(C(=O)NCCc4ccccc4)ccc32)c1`?
Tb PGK inh: inactive; BLM helicase inh: 0%; FEN1 inhibitor: -13%

What do the screens show for `COc1cc2c(NC3CCN(C(C)C)CC3)nc(N3CCCN(C)CC3)nc2cc1OCCCN(C)C`?
FEN1 inhibitor: 32µM*

Results for Cn1c(SCCC#N)nnc1-c1ccc(F)cc1 ?
BLM helicase inh: 1%; RECQ1 helicase: inactive; APE1 inh: -2%

Results for CC(Oc1ccc(F)cc1)C(=O)Nc1ccc(S(=O)(=O)NC2=NCCCCC2)cc1 (stereo not given) ?
Tb PGK inh: -6%; APE1 inh: 24%; FEN1 inhibitor: -3%

What do the screens show for `O=C(Nc1ccc(C(=O)N2CCCC(CO)C2)cc1)c1ccc(Br)o1` (stereo not given)?
Tb PGK inh: -2%; APE1 inh: -21%; FEN1 inhibitor: -14%

How did CCCCN(C)c1nc2c(S(=O)(=O)c3ccc(CC)cc3)nnn2c2ccc(Cl)cc12 do in these assays?
Tb PGK inh: inactive; BLM helicase inh: -6%; FEN1 inhibitor: 12%

How did CCn1nc(C(=O)OCc2cccc(S(=O)(=O)N(C)C)c2)c2ccccc2c1=O do in these assays?
Tb PGK inh: -1%; BLM helicase inh: -1%; RECQ1 helicase: -6%; APE1 inh: 0%; FEN1 inhibitor: -24%

How did O=C(O)CCc1ccc(-c2cccs2)n1CCc1ccccc1 do in these assays?
Tb PGK inh: -9%; BLM helicase inh: -19%; RECQ1 helicase: inactive; APE1 inh: 1%; FEN1 inhibitor: 10%

How did Cc1cc(N=Nc2ccc(C)c(N=Nc3cc(C)c(N)cc3N)c2)c(N)cc1N do in these assays?
Tb PGK inh: 1%; BLM helicase inh: inconclusive; RECQ1 helicase: -9%; APE1 inh: 5%; FEN1 inhibitor: 22µM*

Results for O=C(N/N=C/c1cc2ccccc2nc1Cl)/C(=C/c1cccs1)NC(=O)c1ccccc1 ?
Tb PGK inh: 0%; BLM helicase inh: inconclusive; RECQ1 helicase: 25µM*; APE1 inh: -8%; FEN1 inhibitor: -10%

Results for COc1ccc2c(C(=O)CN3CCSCC3)c[nH]c2c1 ?
Tb PGK inh: inactive; BLM helicase inh: 2%; RECQ1 helicase: -1%; APE1 inh: 5%; FEN1 inhibitor: 10%

Results for Cc1ccc(OCCn2cc(/C=N/NC(=O)c3ccncc3)c3ccccc32)cc1 ?
Tb PGK inh: -2%; BLM helicase inh: -2%; RECQ1 helicase: 25µM*; APE1 inh: -7%; FEN1 inhibitor: -10%

What do the screens show for `CCn1c(=O)c(-[n+]2ccccc2)c(O)c2ccccc21`?
Tb PGK inh: inactive; BLM helicase inh: 0%; RECQ1 helicase: -9%; APE1 inh: -4%; FEN1 inhibitor: 35µM*
